Whole data set: some 140,000 sequences, median “enrichment ratio after two sorts for PhoP signalling” near 0, cut for the highest 2% near 11. Many of the other results were omitted from the sample, so the highest values are more common in it than they were. Bounds are passed on as bounds.

The labels stand for the following.
B1: PhoQ; a variant is named by its letters at X, in order, P23837 (parent)
chain: MKKLLRLFFPLSLRVRFLLATAAVVLVLSLAYGMVALIGYSVSFDKTTFRLLRGESNLFYTLAKWENNKLHVELPENIDKQSPTMTLIYDENGQLLWAQRDVPWLMKMIQPDWLKSNGFHEIEADVNDTSLLLSGDHSIQQQLQEVREDDDDAEMTHSVAVNVYPATSRMPKLTIVVVDTIPVELKSSYMVWSWFIYVLSANLLLVIPLLWVAAWWSLRPIEALAKEVRELEEHNRELLNPATTRELTSLVRNLNRLLKSERERYDKYRTTLTDLTHSLKTPLXXLQXXLRSLRSEKMSVSDAEPVMLEQISRISQQIGYYLHRASMRGGTLLSRELHPVAPLLDNLTSALNKVYQRKGVNISLDISPEISFVGEQNDFVEVMGNVLDNACKYCLEFVEISARQTDEHLYIVVEDDGPGIPLSKREVIFDRGQRVDTLRPGQGVGLAVAREITEQYEGKIVAGESMLGGARMEVIFGRQHSAPKDE

Variants of B1 are the subject of the assay. Briefly: enrichment ratio after two sorts for PhoP signalling (ratio (wild type AVST 3.29)); higher = more functional. To be noted: with PhoP (E. coli).
Take QGAE: the enrichment ratio is at most 0.25.

For FIVP, the enrichment ratio is at most 0.25.

Turning to FWLL, the enrichment ratio was at most 0.25.

Take PSSI: the enrichment ratio was at most 0.25.

As for QLYR, the enrichment ratio turned out to be 0.63.

Consider YEWP, for which the enrichment ratio was at most 0.25.

Regarding IVFG, the enrichment ratio is at most 0.25.

STMS: the enrichment ratio was 15.6.

SWMS: the enrichment ratio was at most 0.25.

On to SPMS, for which the enrichment ratio was at most 0.25.

In the case of NWMF, the enrichment ratio was at most 0.25.

Consider AGGK, for which the enrichment ratio was at most 0.25.

As for RGSQ, the enrichment ratio is at most 0.25.

AGSQ: the enrichment ratio turned out to be 12.9.

With TGSQ, the enrichment ratio amounted to 25.1.

As to NGSQ, the enrichment ratio is at most 0.25.

As for AGSR, the enrichment ratio was at most 0.25.

On to LDTG, for which the enrichment ratio is at most 0.25.

Take DEHI: the enrichment ratio was at most 0.25.

For FAGW, the enrichment ratio is at most 0.25.

Take HEIN: the enrichment ratio is at most 0.25.

On to EYTQ, for which the enrichment ratio was at most 0.25.

Take STMN: the enrichment ratio was 2.85.

On to AQMN, for which the enrichment ratio was found to be 38.4.

Turning to SQMN, the enrichment ratio turned out to be 25.3.

As for AIMN, the enrichment ratio was 5.77.

For the variant AQKN, the enrichment ratio was at most 0.25.

For SPMN, the enrichment ratio was at most 0.25.

YRVY: the enrichment ratio was at most 0.25.

Turning to YKWQ, the enrichment ratio is at most 0.25.

Turning to AELD, the enrichment ratio was 11.4.

With AELM, the enrichment ratio is 2.01.

On to AEGD, for which the enrichment ratio is 0.253.

AQQV: the enrichment ratio was at most 0.25.

As for AEEA, the enrichment ratio is at most 0.25.

With AEYN, the enrichment ratio is at most 0.25.

On to AEEN, for which the enrichment ratio is at most 0.25.

Consider AELF, for which the enrichment ratio was determined as 16.2.

As to APLF, the enrichment ratio is at most 0.25.

For the variant AEQV, the enrichment ratio worked out at 12.7.

For the variant AEQN, the enrichment ratio is 21.7.

Take AILD: the enrichment ratio was at most 0.25.

For the variant MEFK, the enrichment ratio is 1.13.

Consider WLKT, for which the enrichment ratio is at most 0.25.

For LQAS, the enrichment ratio was at most 0.25.

Turning to AHLW, the enrichment ratio was at most 0.25.

As for AELW, the enrichment ratio worked out at 11.4.

Regarding AILW, the enrichment ratio was at most 0.25.

On to AELS, for which the enrichment ratio was 10.7.

In the case of AEPA, the enrichment ratio is at most 0.25.

With AEFP, the enrichment ratio is at most 0.25.

As for AELY, the enrichment ratio was determined as 9.13.

As to AEWI, the enrichment ratio is at most 0.25.

As to AEFA, the enrichment ratio came out at 0.58.

As to AEFS, the enrichment ratio stood at 19.

In the case of AELK, the enrichment ratio came to 11.5.

Take AELA: the enrichment ratio is 18.7.

For the variant SDLA, the enrichment ratio came to 1.18.

As for VFRG, the enrichment ratio is at most 0.25.

Turning to LTPC, the enrichment ratio was at most 0.25.

As for YIFI, the enrichment ratio is at most 0.25.

Turning to AELV, the enrichment ratio came out at 24.4.

As for AHGN, the enrichment ratio was at most 0.25.

On to AELP, for which the enrichment ratio is at most 0.25.

Consider AECN, for which the enrichment ratio was determined as 6.19.

With AELI, the enrichment ratio stood at 30.6.

On to AELN, for which the enrichment ratio was 12.5.

For the variant AEDK, the enrichment ratio is at most 0.25.

AEWN: the enrichment ratio is at most 0.25.

For AIGN, the enrichment ratio worked out at 6.31.

With AEGN, the enrichment ratio is 12.2.

Consider AEHK, for which the enrichment ratio was at most 0.25.

On to AVWD, for which the enrichment ratio is at most 0.25.

Consider EYSC, for which the enrichment ratio was at most 0.25.

In the case of PPHG, the enrichment ratio was at most 0.25.

On to ISCM, for which the enrichment ratio stood at 2.52.

Consider EMGW, for which the enrichment ratio is at most 0.25.

In the case of YGNI, the enrichment ratio was at most 0.25.

On to VDAC, for which the enrichment ratio was at most 0.25.

For QMES, the enrichment ratio is at most 0.25.

In the case of CLVG, the enrichment ratio was at most 0.25.

Take FPHK: the enrichment ratio is at most 0.25.

For WEIR, the enrichment ratio was at most 0.25.

Turning to QELH, the enrichment ratio is at most 0.25.

As for AELH, the enrichment ratio was 11.9.

Regarding AENS, the enrichment ratio was found to be 16.

For AEYR, the enrichment ratio is at most 0.25.

Turning to AELL, the enrichment ratio was 12.1.

In the case of MELH, the enrichment ratio was found to be 6.92.

Regarding AENI, the enrichment ratio is at most 0.25.

Consider GSMR, for which the enrichment ratio is at most 0.25.

For the variant VMYM, the enrichment ratio is at most 0.25.

In the case of VVSV, the enrichment ratio was at most 0.25.

For RPHF, the enrichment ratio is at most 0.25.

SIYY: the enrichment ratio is at most 0.25.

As for KMAI, the enrichment ratio was at most 0.25.

Regarding WIAI, the enrichment ratio is at most 0.25.

For the variant AIAI, the enrichment ratio is 12.7.

Regarding AMAI, the enrichment ratio came out at 14.3.

Consider TIAT, for which the enrichment ratio stood at 10.2.

In the case of TIAI, the enrichment ratio is 11.7.

Regarding TIYY, the enrichment ratio is at most 0.25.

With KYAI, the enrichment ratio is at most 0.25.

For the variant SIAI, the enrichment ratio is 11.6.

Consider AKAI, for which the enrichment ratio stood at 5.1.

Regarding NMAI, the enrichment ratio was at most 0.25.

Regarding VKNM, the enrichment ratio is at most 0.25.

NFFL: the enrichment ratio is at most 0.25.

Regarding GWNK, the enrichment ratio is at most 0.25.

For RLRM, the enrichment ratio was at most 0.25.

For the variant RGTH, the enrichment ratio is at most 0.25.

Consider YTEG, for which the enrichment ratio was at most 0.25.

On to YVMY, for which the enrichment ratio was at most 0.25.

Turning to DNCH, the enrichment ratio was at most 0.25.

GTCF: the enrichment ratio worked out at 1.25.

On to MCSA, for which the enrichment ratio is at most 0.25.

For FSEL, the enrichment ratio is at most 0.25.

For GNAI, the enrichment ratio is 7.21.

With ANCS, the enrichment ratio amounted to 2.95.

Turning to ANAI, the enrichment ratio turned out to be 30.1.

With EQHH, the enrichment ratio is at most 0.25.

NRLL: the enrichment ratio is at most 0.25.

For QFLL, the enrichment ratio was at most 0.25.

Take TSLL: the enrichment ratio stood at 14.

As to FSLL, the enrichment ratio was determined as 13.5.

Take MSLL: the enrichment ratio was 13.3.

Consider NSLL, for which the enrichment ratio came out at 3.55.

Regarding YSLL, the enrichment ratio is 11.4.

As to FQLL, the enrichment ratio was 5.35.

Consider KSLL, for which the enrichment ratio was at most 0.25.

On to QPLL, for which the enrichment ratio was at most 0.25.

As to FCLL, the enrichment ratio came out at 10.7.

MSLT: the enrichment ratio was determined as 4.06.

Regarding TRIL, the enrichment ratio came to 5.95.

Turning to WDTG, the enrichment ratio was at most 0.25.

As for RKRR, the enrichment ratio was at most 0.25.

Regarding VQAF, the enrichment ratio was at most 0.25.

Take TDFE: the enrichment ratio is at most 0.25.

As for NRKC, the enrichment ratio was at most 0.25.

Consider KMVF, for which the enrichment ratio was at most 0.25.

As to SILL, the enrichment ratio was 1.4.

Regarding SYLL, the enrichment ratio was 0.392.

With SSLL, the enrichment ratio turned out to be 19.9.

Consider TMGV, for which the enrichment ratio was 12.1.

Consider SRGV, for which the enrichment ratio is at most 0.25.

In the case of STGV, the enrichment ratio was found to be 13.4.

Consider KYGV, for which the enrichment ratio was at most 0.25.

On to SEGV, for which the enrichment ratio came to 11.7.

On to TMHV, for which the enrichment ratio is 0.946.

Consider YTGV, for which the enrichment ratio was at most 0.25.

With KCGV, the enrichment ratio was at most 0.25.

With QEGV, the enrichment ratio was at most 0.25.

For the variant FHNP, the enrichment ratio is at most 0.25.

As for WDYS, the enrichment ratio is at most 0.25.

LVGT: the enrichment ratio is at most 0.25.

With RDTF, the enrichment ratio was at most 0.25.

With VQAH, the enrichment ratio is at most 0.25.

Consider PCAG, for which the enrichment ratio was at most 0.25.

For the variant LCRQ, the enrichment ratio was at most 0.25.

With YPYC, the enrichment ratio is at most 0.25.

With NHQH, the enrichment ratio was at most 0.25.

For the variant SHQH, the enrichment ratio was at most 0.25.

Regarding TLKH, the enrichment ratio is at most 0.25.

Take THQH: the enrichment ratio turned out to be 23.5.

Regarding TLQH, the enrichment ratio came to 21.1.

Regarding KSQH, the enrichment ratio is at most 0.25.

With RRNN, the enrichment ratio was at most 0.25.

Regarding TVNT, the enrichment ratio was determined as 8.93.

In the case of AHNM, the enrichment ratio was found to be 5.49.

As for NMYM, the enrichment ratio was at most 0.25.

Regarding TQPV, the enrichment ratio was at most 0.25.

For QRAQ, the enrichment ratio was at most 0.25.

On to TGAN, for which the enrichment ratio worked out at 2.47.

Take MGAT: the enrichment ratio worked out at 18.8.

For the variant MGAQ, the enrichment ratio came to 18.9.

For the variant MGNT, the enrichment ratio was at most 0.25.

For the variant MGNL, the enrichment ratio was at most 0.25.

Turning to MGLT, the enrichment ratio was 5.67.

MGKR: the enrichment ratio was at most 0.25.

MKAQ: the enrichment ratio was at most 0.25.

Take MGWN: the enrichment ratio turned out to be 18.9.

For MGDN, the enrichment ratio is at most 0.25.

For the variant MGAN, the enrichment ratio is 12.6.

On to REVQ, for which the enrichment ratio is at most 0.25.

For the variant RQWC, the enrichment ratio was at most 0.25.

Consider SLFD, for which the enrichment ratio was at most 0.25.

As for VERW, the enrichment ratio was at most 0.25.

As for LTMP, the enrichment ratio was at most 0.25.

With VRTD, the enrichment ratio is at most 0.25.

With TDMT, the enrichment ratio was found to be 10.8.

With QVFF, the enrichment ratio is at most 0.25.

Turning to MIFN, the enrichment ratio was 11.

Regarding MKFN, the enrichment ratio is at most 0.25.

For YTFN, the enrichment ratio is at most 0.25.

For MGAI, the enrichment ratio worked out at 16.1.

Take MTFN: the enrichment ratio stood at 16.9.

MGAG: the enrichment ratio was determined as 1.81.

MGCS: the enrichment ratio came out at 6.13.

Turning to TGFN, the enrichment ratio was at most 0.25.

Turning to MGFN, the enrichment ratio came out at 11.6.

(Values after a collection of fitness landscapes (doi:10.1126/science.1257360).)
